# According to paper PMC7862700, “An all-to-all approach to the identification of sequence-specific readers for epigenetic DNA modifications on cytosine”:
# Key:
# Assay in all cases: DAPPL (digital affinity profiling via proximity ligation, sequencing); 10 mM Tris-HCl pH 7.5, 50 mM NaCl, 1 mM DTT, 4% glycerol, room temperature, 30 min; GST-TFs on glutathione beads, 16-mer random dsDNA library, 0.1% formaldehyde crosslink after washing; high values mean tight binding
# FLI1 = biological target: T1, FLI1 (Homo sapiens, UniProt Q01543 1-452); conditions: protein: recombinant; tags: N-terminal GST; dsDNA, one strand shown
# T1 sequence: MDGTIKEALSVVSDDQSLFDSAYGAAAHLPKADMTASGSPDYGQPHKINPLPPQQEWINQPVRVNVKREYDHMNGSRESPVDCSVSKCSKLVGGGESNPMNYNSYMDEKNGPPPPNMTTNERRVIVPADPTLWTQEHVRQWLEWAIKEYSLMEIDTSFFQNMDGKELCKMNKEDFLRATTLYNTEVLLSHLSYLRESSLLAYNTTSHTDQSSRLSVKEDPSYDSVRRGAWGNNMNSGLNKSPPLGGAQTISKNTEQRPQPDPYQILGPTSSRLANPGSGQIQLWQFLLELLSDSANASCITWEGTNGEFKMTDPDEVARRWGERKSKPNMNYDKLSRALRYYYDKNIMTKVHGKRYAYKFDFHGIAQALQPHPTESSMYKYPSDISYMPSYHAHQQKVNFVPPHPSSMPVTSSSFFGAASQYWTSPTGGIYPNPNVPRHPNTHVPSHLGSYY
# Summary of the method: (§1)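 After expression in yeast as GST fusions, human transcription factors were bound to glutathione beads, DNA-barcoded and mixed with a tag-only sample. The pools were incubated with 200 nmole of a 16-mer random double-stranded DNA library in Tris/NaCl/DTT/glycerol buffer (30 min, room temperature), washed and crosslinked with 0.1% formaldehyde. Proximity ligation with BsaI/T4 ligase ran for 1 h at 37 °C, before PCR amplification and sequencing on an Illumina NextSeq500. Binding signal is a hexamer's read frequency for a factor divided by its frequency for the tag-only sample.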
# ELK1 = biological target: T2, ELK1 (Homo sapiens, UniProt P19419 1-428); conditions: protein: recombinant; tags: N-terminal GST; dsDNA, one strand shown
# T2 sequence: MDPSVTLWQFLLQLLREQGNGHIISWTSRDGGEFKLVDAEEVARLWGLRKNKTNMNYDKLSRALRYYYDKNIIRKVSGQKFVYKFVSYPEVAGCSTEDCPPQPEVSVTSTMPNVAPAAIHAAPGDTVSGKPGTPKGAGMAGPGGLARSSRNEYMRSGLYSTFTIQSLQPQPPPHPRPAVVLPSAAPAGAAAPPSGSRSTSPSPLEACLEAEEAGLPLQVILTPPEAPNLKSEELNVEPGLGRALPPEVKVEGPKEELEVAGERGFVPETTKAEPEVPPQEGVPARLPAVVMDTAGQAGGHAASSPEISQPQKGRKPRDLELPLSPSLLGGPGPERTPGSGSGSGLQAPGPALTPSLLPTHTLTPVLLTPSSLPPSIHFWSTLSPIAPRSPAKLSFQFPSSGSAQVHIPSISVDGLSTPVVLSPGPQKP
# Summary of the method: as §1
# GABPA = biological target: T3, GABPA (Homo sapiens, UniProt Q06546 1-454); conditions: protein: recombinant; tags: N-terminal GST; dsDNA, one strand shown
# T3 sequence: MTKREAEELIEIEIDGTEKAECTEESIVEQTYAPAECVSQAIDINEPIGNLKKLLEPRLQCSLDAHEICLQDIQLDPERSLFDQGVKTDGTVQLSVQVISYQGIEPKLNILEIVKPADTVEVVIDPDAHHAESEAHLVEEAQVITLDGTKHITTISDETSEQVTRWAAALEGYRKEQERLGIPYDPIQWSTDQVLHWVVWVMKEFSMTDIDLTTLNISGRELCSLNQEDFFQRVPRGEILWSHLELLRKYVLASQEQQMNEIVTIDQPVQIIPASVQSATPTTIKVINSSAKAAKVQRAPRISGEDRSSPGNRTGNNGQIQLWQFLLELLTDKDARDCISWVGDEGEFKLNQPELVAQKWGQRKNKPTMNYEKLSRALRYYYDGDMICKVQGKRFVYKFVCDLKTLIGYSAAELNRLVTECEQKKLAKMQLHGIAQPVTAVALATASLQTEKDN
# Summary of the method: as §1
# ERG = biological target: T4, ERG (Homo sapiens, UniProt P11308 1-479); conditions: protein: recombinant; tags: N-terminal GST; dsDNA, one strand shown
# T4 sequence: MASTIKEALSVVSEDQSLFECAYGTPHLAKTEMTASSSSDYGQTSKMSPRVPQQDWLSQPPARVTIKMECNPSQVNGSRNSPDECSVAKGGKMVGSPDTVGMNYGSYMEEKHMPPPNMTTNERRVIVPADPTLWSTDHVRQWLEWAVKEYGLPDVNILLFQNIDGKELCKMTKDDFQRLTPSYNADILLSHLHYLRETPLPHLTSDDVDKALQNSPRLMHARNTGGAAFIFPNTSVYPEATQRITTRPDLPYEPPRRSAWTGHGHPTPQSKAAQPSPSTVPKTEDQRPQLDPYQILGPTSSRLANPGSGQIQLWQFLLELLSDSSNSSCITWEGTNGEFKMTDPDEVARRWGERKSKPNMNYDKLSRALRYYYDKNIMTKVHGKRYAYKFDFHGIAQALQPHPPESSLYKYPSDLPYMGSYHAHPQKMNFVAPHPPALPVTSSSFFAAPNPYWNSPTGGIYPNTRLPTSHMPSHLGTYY
# Summary of the method: as §1
# ELF1 = ELF1 (Homo sapiens, UniProt P32519 1-619); conditions: protein: recombinant; tags: N-terminal GST; dsDNA, one strand shown
# Summary of the method: as §1
# EHF = biological target: T5, EHF (Homo sapiens, UniProt Q9NZC4 1-300); conditions: protein: recombinant; tags: N-terminal GST; dsDNA, one strand shown
# T5 sequence: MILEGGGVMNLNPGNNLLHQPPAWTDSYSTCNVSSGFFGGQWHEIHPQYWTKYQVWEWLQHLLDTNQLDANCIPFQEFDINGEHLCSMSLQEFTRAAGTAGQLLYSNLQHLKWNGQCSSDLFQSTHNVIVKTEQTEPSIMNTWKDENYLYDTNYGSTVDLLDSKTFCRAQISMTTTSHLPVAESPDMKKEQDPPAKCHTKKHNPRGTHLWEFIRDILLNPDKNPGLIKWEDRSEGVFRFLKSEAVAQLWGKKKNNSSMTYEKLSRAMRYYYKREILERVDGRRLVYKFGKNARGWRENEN
# Summary of the method: as §1
# SPI1 = SPI1 (Homo sapiens, UniProt P17947 1-270); conditions: protein: recombinant; tags: N-terminal GST; dsDNA, one strand shown
# Summary of the method: as §1
# SPIB = SPIB (Homo sapiens, UniProt Q01892 1-262); conditions: protein: recombinant; tags: N-terminal GST; dsDNA, one strand shown
# Summary of the method: as §1
# ELK3 = biological target: T6, ELK3 (Homo sapiens, UniProt P41970 1-407); conditions: protein: recombinant; tags: N-terminal GST; dsDNA, one strand shown
# T6 sequence: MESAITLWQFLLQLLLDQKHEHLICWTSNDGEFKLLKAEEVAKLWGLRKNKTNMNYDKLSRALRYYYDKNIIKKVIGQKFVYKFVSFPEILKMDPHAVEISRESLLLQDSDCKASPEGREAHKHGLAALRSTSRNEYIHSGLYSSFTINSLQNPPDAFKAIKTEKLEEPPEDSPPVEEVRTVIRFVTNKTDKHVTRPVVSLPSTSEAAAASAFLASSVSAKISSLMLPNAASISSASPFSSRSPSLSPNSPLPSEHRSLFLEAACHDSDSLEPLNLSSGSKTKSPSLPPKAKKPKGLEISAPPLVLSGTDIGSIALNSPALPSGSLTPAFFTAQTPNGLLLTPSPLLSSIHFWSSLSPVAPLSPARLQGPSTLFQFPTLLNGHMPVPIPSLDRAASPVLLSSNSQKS
# Summary of the method: as §1
# FEV = biological target: T7, FEV (Homo sapiens, UniProt Q99581 1-238); conditions: protein: recombinant; tags: N-terminal GST; dsDNA, one strand shown
# T7 sequence: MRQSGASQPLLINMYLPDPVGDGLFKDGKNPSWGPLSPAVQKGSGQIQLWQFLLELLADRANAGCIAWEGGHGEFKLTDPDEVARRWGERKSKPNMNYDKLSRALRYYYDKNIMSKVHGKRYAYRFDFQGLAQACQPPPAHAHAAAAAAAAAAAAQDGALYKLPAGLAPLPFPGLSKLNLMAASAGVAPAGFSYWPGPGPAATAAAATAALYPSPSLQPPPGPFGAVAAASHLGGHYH
# Summary of the method: as §1
# ETV5 = ETV5 (Homo sapiens, UniProt P41161 1-510); conditions: protein: recombinant; tags: N-terminal GST; dsDNA, one strand shown
# Summary of the method: as §1
# HSF1 = HSF1 (Homo sapiens, UniProt Q00613 1-529); conditions: protein: recombinant; tags: N-terminal GST; chain copies: 3; dsDNA, one strand shown
# Summary of the method: as §1
# SPIC = biological target: T8, SPIC (Homo sapiens, UniProt Q8N5J4 1-248); conditions: protein: recombinant; tags: N-terminal GST; dsDNA, one strand shown
# T8 sequence: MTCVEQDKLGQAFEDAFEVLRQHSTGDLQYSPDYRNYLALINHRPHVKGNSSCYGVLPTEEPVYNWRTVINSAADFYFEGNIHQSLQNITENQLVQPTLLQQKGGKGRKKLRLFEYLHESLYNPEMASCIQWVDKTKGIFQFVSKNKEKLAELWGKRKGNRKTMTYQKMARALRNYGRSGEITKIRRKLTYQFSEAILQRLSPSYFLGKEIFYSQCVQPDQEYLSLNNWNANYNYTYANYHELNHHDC
# Summary of the method: as §1
# ELF4 = ELF4 (Homo sapiens, UniProt Q99607 1-663); conditions: protein: recombinant; tags: N-terminal GST; dsDNA, one strand shown
# Summary of the method: as §1
# ELK4 = biological target: T9, ELK4 (Homo sapiens, UniProt P28324-2 1-405); conditions: protein: recombinant; tags: N-terminal GST; dsDNA, one strand shown
# T9 sequence: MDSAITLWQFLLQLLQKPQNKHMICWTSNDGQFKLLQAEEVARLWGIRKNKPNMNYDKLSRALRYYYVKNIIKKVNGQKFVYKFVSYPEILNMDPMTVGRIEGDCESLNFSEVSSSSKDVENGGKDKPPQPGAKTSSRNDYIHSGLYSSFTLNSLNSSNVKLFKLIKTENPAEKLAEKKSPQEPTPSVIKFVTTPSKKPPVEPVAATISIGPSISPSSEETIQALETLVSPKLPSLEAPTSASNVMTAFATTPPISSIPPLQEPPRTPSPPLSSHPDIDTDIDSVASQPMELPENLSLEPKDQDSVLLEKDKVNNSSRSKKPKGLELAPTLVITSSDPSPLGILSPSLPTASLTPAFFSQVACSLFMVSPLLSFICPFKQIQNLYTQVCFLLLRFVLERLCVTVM
# Summary of the method: as §1
# ETV2 = biological target: T10, ETV2 (Homo sapiens, UniProt O00321 1-342); conditions: protein: recombinant; tags: N-terminal GST; dsDNA, one strand shown
# T10 sequence: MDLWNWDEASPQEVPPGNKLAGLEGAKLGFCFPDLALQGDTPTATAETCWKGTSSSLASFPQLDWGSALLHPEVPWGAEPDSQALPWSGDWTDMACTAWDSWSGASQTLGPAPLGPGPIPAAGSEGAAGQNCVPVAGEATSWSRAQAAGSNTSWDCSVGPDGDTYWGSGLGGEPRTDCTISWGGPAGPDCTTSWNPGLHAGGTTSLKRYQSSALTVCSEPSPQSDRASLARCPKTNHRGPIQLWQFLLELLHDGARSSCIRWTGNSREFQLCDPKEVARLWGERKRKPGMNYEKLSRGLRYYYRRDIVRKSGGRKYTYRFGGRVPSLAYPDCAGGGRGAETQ
# Summary of the method: as §1
# ELF3 = biological target: T11, ELF3 (Homo sapiens, UniProt P78545 1-371); conditions: protein: recombinant; tags: N-terminal GST; dsDNA, one strand shown
# T11 sequence: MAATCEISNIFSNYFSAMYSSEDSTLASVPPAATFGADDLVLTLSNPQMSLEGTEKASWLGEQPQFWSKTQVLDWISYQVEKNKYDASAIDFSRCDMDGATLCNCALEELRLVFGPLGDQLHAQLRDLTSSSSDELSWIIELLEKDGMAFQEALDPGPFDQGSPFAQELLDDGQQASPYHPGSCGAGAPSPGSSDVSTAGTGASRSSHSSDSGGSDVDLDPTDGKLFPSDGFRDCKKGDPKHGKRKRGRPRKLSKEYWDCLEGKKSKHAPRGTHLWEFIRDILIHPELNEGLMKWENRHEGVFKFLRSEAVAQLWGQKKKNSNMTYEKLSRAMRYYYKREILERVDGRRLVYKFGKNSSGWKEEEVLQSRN
# Summary of the method: as §1
# ETV1 = ETV1 (Homo sapiens, UniProt P50549 1-477); conditions: protein: recombinant; tags: N-terminal GST; dsDNA, one strand shown
# Summary of the method: as §1
# ELF4, sequence (Q99607 whole entry): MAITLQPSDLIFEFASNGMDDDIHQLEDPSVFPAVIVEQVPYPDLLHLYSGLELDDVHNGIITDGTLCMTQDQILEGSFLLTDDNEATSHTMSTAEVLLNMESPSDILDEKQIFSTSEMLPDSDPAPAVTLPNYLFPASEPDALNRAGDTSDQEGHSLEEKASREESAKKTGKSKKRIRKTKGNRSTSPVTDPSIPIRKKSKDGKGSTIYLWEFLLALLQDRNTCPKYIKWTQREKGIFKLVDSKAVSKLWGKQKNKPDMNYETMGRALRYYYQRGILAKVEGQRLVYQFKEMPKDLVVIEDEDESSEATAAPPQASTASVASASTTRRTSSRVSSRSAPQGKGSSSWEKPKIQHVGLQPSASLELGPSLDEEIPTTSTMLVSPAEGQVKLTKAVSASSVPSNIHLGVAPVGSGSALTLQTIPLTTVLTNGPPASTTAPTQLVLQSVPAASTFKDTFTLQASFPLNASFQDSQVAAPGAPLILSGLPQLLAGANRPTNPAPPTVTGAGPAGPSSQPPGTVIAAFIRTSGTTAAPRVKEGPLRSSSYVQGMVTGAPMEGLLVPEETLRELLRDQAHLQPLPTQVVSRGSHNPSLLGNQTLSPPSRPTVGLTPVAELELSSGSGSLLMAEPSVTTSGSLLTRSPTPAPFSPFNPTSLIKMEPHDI
# ELF1, sequence (P32519 whole entry): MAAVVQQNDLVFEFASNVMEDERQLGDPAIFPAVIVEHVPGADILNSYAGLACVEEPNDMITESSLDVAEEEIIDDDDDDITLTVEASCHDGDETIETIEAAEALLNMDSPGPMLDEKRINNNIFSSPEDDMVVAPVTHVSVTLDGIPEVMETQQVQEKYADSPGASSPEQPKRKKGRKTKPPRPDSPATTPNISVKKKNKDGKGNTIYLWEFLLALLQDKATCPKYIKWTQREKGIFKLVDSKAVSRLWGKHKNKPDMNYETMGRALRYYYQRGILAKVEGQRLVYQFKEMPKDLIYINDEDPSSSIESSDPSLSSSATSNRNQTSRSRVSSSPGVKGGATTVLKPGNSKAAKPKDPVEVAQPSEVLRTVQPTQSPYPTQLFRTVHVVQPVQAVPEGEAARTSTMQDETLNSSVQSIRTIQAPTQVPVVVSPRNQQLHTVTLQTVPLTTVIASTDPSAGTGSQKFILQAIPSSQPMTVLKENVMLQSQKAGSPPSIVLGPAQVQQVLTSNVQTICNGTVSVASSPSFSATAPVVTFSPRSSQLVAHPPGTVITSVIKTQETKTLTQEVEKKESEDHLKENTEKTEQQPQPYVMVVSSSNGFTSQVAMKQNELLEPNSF
# ETV5, sequence (P41161 whole entry): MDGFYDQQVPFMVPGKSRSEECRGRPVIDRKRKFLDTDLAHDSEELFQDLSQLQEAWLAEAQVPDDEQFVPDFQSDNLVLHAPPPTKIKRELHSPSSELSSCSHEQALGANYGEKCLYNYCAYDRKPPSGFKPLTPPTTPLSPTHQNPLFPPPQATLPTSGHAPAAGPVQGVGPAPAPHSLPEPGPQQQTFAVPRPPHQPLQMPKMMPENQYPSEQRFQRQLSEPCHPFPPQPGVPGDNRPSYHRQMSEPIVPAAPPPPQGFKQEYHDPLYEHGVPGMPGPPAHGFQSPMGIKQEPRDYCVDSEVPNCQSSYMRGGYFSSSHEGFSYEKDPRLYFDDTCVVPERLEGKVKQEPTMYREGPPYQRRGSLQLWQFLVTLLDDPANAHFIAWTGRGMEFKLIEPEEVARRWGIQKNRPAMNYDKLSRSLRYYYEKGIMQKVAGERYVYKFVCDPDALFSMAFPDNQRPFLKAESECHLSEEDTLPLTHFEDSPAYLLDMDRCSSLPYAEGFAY
# HSF1, sequence (Q00613 whole entry): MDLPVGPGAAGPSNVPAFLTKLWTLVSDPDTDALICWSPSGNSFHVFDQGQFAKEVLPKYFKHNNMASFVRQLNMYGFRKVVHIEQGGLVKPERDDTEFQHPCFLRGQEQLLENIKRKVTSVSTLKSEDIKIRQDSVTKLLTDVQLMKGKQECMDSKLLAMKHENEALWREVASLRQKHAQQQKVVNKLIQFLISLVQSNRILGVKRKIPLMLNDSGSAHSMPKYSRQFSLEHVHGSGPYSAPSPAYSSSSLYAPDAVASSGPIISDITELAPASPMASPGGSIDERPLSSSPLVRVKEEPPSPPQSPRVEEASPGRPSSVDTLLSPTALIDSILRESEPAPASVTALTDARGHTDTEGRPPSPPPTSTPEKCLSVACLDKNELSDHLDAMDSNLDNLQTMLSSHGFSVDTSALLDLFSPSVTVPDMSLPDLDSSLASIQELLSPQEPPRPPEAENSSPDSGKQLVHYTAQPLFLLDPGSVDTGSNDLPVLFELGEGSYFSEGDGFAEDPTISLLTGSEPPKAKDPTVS
# ETV1, sequence (P50549 whole entry): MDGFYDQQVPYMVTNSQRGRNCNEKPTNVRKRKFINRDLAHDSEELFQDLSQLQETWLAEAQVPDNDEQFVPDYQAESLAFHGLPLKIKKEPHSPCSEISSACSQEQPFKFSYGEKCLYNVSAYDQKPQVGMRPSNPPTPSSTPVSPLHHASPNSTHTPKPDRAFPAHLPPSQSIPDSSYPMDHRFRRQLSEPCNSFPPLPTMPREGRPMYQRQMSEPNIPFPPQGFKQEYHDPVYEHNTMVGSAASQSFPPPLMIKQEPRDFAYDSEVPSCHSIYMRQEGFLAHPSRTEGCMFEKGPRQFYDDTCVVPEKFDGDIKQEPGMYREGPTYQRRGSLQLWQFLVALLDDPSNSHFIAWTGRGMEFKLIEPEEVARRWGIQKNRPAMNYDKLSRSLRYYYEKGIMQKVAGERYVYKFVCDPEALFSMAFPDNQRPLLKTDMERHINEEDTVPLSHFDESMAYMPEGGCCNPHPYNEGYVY
# SPIB, sequence (Q01892 whole entry): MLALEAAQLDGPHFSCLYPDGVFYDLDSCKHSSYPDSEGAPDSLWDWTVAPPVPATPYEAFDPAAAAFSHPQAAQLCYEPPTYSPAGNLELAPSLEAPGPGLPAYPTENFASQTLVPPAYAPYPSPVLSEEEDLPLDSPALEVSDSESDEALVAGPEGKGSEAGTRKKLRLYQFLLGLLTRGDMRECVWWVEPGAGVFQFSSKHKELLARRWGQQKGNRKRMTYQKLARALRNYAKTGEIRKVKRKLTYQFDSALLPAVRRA
sequence,measurement,setting,value
GATGCC,binding signal,FLI1,"1.45 fold enrichment (6-mer frequency, TF over GST control)"
same,binding signal,ELK1,"1.36 fold enrichment (6-mer frequency, TF over GST control)"
same,binding signal,GABPA,"1.38 fold enrichment (6-mer frequency, TF over GST control)"
same,binding signal,ERG,"1.41 fold enrichment (6-mer frequency, TF over GST control)"
same,binding signal,ELF1,"1.32 fold enrichment (6-mer frequency, TF over GST control)"
same,binding signal,EHF,"1.41 fold enrichment (6-mer frequency, TF over GST control)"
same,binding signal,SPI1,"1.35 fold enrichment (6-mer frequency, TF over GST control)"
same,binding signal,SPIB,"1.26 fold enrichment (6-mer frequency, TF over GST control)"
same,binding signal,ELK3,"1.38 fold enrichment (6-mer frequency, TF over GST control)"
same,binding signal,FEV,"1.41 fold enrichment (6-mer frequency, TF over GST control)"
same,binding signal,ETV5,"1.46 fold enrichment (6-mer frequency, TF over GST control)"
same,binding signal,HSF1,"1.08 fold enrichment (6-mer frequency, TF over GST control)"
same,binding signal,SPIC,"1.22 fold enrichment (6-mer frequency, TF over GST control)"
same,binding signal,ELF4,"1.31 fold enrichment (6-mer frequency, TF over GST control)"
same,binding signal,ELK4,"1.42 fold enrichment (6-mer frequency, TF over GST control)"
same,binding signal,ETV2,"1.28 fold enrichment (6-mer frequency, TF over GST control)"
same,binding signal,ELF3,"1.4 fold enrichment (6-mer frequency, TF over GST control)"
same,binding signal,ETV1,"1.36 fold enrichment (6-mer frequency, TF over GST control)"
